Test results published in the supplement of paper PMC8728848.
This excerpt belongs to a sample that is enriched for the strongest signals.

Legend:
Assay in all cases: glycan array binding signal (z-score within array); higher = stronger binding
Conditions in all cases: glycan notation: IUPAC condensed, linker removed
[1] = target: Fuc(a1-2)Gal(b1-3)GalNAc(b1-3)Gal(a1-4)Gal(b1-4)Glc
Summary of the method: (§1)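 From the Consortium for Functional Glycomics database, 3228 arrays were curated, keeping only those whose protein sequence was available. Binding is given as a within-array Z-score averaged across arrays sharing a protein sequence and across linkers. Negative Z-scores can be read as non-binding.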

[2] = target: Fuc(a1-2)Gal(b1-4)GlcNAc(b1-2)Man(a1-3)[Fuc(a1-2)Gal(b1-4)GlcNAc(b1-2)Man(a1-6)]Man(b1-4)GlcNAc(b1-4)GlcNAc
Summary of the method: as §1

[3] = target: Fuc(a1-2)Gal(b1-4)GlcNAc(b1-3)Gal(b1-4)GlcNAc(b1-2)Man(a1-3)[Fuc(a1-2)Gal(b1-4)GlcNAc(b1-3)Gal(b1-4)GlcNAc(b1-2)Man(a1-6)]Man(b1-4)GlcNAc(b1-4)GlcNAc
Summary of the method: as §1

[4] = target: Fuc(a1-2)Gal6S(b1-3)GlcNAc6S
Summary of the method: as §1

Fuc(a1-2)[Gal(a1-3)]Gal = target: Fuc(a1-2)[Gal(a1-3)]Gal
Summary of the method: as §1

[5] = target: Fuc(a1-2)[Gal(a1-3)]Gal(b1-4)GlcNAc(b1-6)GalNAc
Summary of the method: as §1

[6] = target: Fuc(a1-2)[GalNAc(a1-3)]Gal(b1-4)GlcNAc(b1-2)Man
Summary of the method: as §1

[7] = target: Fuc(a1-2)[GalNAc(a1-3)]Gal(b1-4)GlcNAc(b1-3)Gal(b1-4)GlcNAc(b1-3)Gal(b1-4)GlcNAc
Summary of the method: as §1

[8] = target: Fuc(a1-3)[Gal(b1-4)]GlcNAc(b1-2)Man(a1-3)[Fuc(a1-3)[Gal(b1-4)]GlcNAc(b1-2)Man(a1-6)]Man(b1-4)GlcNAc(b1-4)[Fuc(a1-6)]GlcNAc
Summary of the method: as §1

Gal(a1-3)Gal = target: Gal(a1-3)Gal
Summary of the method: as §1

[9] = target: Gal(a1-3)Gal(b1-4)GlcNAc(b1-3)GalNAc
Summary of the method: as §1

[10] = target: Gal(a1-4)Gal(b1-4)GlcNAc(b1-2)Man(a1-3)[Gal(a1-4)Gal(b1-4)GlcNAc(b1-2)Man(a1-6)]Man(b1-4)GlcNAc(b1-4)GlcNAc
Summary of the method: as §1

Gal(b1-2)Gal = target: Gal(b1-2)Gal
Summary of the method: as §1

Gal(b1-3)GalNAc(b1-3)Gal = target: Gal(b1-3)GalNAc(b1-3)Gal
Summary of the method: as §1

[11] = target: Gal(b1-3)GalNAc(b1-4)[Neu5Ac(a2-3)]Gal(b1-4)Glc
Summary of the method: as §1

Gal(b1-4)GlcNAc(b1-2)Man = target: Gal(b1-4)GlcNAc(b1-2)Man
Summary of the method: as §1

[12] = target: Gal(b1-4)GlcNAc(b1-2)[Gal(b1-4)GlcNAc(b1-4)]Man(a1-3)[Gal(b1-4)GlcNAc(b1-2)Man(a1-6)]Man(b1-4)GlcNAc(b1-4)GlcNAc
Summary of the method: as §1

[13] = target: Gal(b1-4)GlcNAc(b1-3)Gal(b1-4)GlcNAc
Summary of the method: as §1

[14] = target: Gal(b1-4)GlcNAc(b1-3)Gal(b1-4)GlcNAc(b1-3)Gal(b1-4)GlcNAc(b1-3)Gal(b1-4)GlcNAc(b1-3)Gal(b1-4)GlcNAc(b1-2)Man(a1-3)[Gal(b1-4)GlcNAc(b1-3)Gal(b1-4)GlcNAc(b1-3)Gal(b1-4)GlcNAc(b1-3)Gal(b1-4)GlcNAc(b1-3)Gal(b1-4)GlcNAc(b1-2)Man(a1-6)]Man(b1-4)GlcNAc(b1-4)GlcNAc
Summary of the method: as §1

[15] = target: Gal(b1-4)GlcNAc(b1-3)Gal(b1-4)GlcNAc(b1-3)Gal(b1-4)GlcNAc(b1-3)Gal(b1-4)GlcNAc(b1-3)Gal(b1-4)GlcNAc(b1-2)Man(a1-3)[Gal(b1-4)GlcNAc(b1-3)Gal(b1-4)GlcNAc(b1-3)Gal(b1-4)GlcNAc(b1-3)Gal(b1-4)GlcNAc(b1-3)Gal(b1-4)GlcNAc(b1-2)Man(a1-6)]Man(b1-4)GlcNAc(b1-4)[Fuc(a1-6)]GlcNAc
Summary of the method: as §1

Gal3S(b1-3)GalNAc = target: Gal3S(b1-3)GalNAc
Summary of the method: as §1

Gal6S(b1-4)GlcNAc6S = target: Gal6S(b1-4)GlcNAc6S
Summary of the method: as §1

[16] = target: GalNAc(b1-3)Gal(a1-4)Gal(b1-4)GlcNAc
Summary of the method: as §1

GalNAc(b1-3)GlcNAc = target: GalNAc(b1-3)GlcNAc
Summary of the method: as §1

GalNAc(b1-4)Gal(b1-4)Glc = target: GalNAc(b1-4)Gal(b1-4)Glc
Summary of the method: as §1

[17] = target: GalNAc(b1-4)GlcNAc(b1-3)GalNAc(b1-4)GlcNAc
Summary of the method: as §1

GalNAc3S(b1-4)GlcNAc = target: GalNAc3S(b1-4)GlcNAc
Summary of the method: as §1

[18] = target: GlcNAc(b1-2)Man(a1-3)[GlcNAc(b1-2)Man(a1-6)]Man(b1-4)GlcNAc(b1-4)[Fuc(a1-6)]GlcNAc
Summary of the method: as §1

[19] = target: GlcNAc(b1-2)Man(a1-3)[GlcNAc(b1-4)][GlcNAc(b1-2)Man(a1-6)]Man(b1-4)GlcNAc(b1-4)GlcNAc
Summary of the method: as §1

[20] = target: GlcNAc(b1-2)[GlcNAc(b1-6)]Man(a1-6)[GlcNAc(b1-4)][GlcNAc(b1-2)Man(a1-3)]Man(b1-4)GlcNAc(b1-4)GlcNAc
Summary of the method: as §1

[21] = target: Neu5Ac(a2-3)Gal(b1-4)GlcNAc(b1-2)[Neu5Ac(a2-3)Gal(b1-4)GlcNAc(b1-4)]Man(a1-3)[GlcNAc(b1-4)][Neu5Ac(a2-3)Gal(b1-4)GlcNAc(b1-2)[Neu5Ac(a2-3)Gal(b1-4)GlcNAc(b1-6)]Man(a1-6)]Man(b1-4)GlcNAc(b1-4)GlcNAc
Summary of the method: as §1

[22] = target: Neu5Ac(a2-3)Gal(b1-4)GlcNAc(b1-6)GalNAc
Summary of the method: as §1

[23] = target: Neu5Ac(a2-3)Gal(b1-4)[Fuc(a1-3)]GlcNAc6S
Summary of the method: as §1

[24] = target: Neu5Ac(a2-3)Gal6S(b1-4)GlcNAc
Summary of the method: as §1

[25] = target: Neu5Ac(a2-3)[Neu5Ac(a2-6)]GalNAc
Summary of the method: as §1

[26] = target: Neu5Ac(a2-6)Gal(b1-4)GlcNAc(b1-2)Man(a1-3)[GlcNAc(b1-4)][Neu5Ac(a2-6)Gal(b1-4)GlcNAc(b1-2)Man(a1-6)]Man(b1-4)GlcNAc(b1-4)GlcNAc
Summary of the method: as §1

[27] = target: Neu5Ac(a2-6)Gal(b1-4)GlcNAc(b1-2)Man(a1-3)[Neu5Ac(a2-6)Gal(b1-4)GlcNAc(b1-2)Man(a1-6)]Man(b1-4)GlcNAc(b1-4)[Fuc(a1-6)]GlcNAc
Summary of the method: as §1

[28] = target: Neu5Ac(a2-6)Gal(b1-4)GlcNAc(b1-2)Man(a1-6)[GlcNAc(b1-2)Man(a1-3)]Man(b1-4)GlcNAc(b1-4)GlcNAc
Summary of the method: as §1

[29] = target: Neu5Gc(a2-3)Gal(b1-3)[Fuc(a1-4)]GlcNAc
Summary of the method: as §1

[30] = target: Neu5Gc(a2-8)Neu5Gc(a2-6)Gal(b1-4)GlcNAc
Summary of the method: as §1

B1: pTFF2 (Sus scrofa), P01359 (protein)
chain: KPAACRCSRQDPKNRVNCGFPGITSDQCFTSGCCFDSQVPGVPWCFKPLPAQESEECVMEVSARKNCGYPGISPEDCAARNCCFSDTIPEVPWCFFPMSVEACHY
Which results are given for B1?
glycan array binding signal (z-score) [1]: -0.047; glycan array binding signal (z-score) [2]: 0.121; glycan array binding signal (z-score) [3]: 0.716; glycan array binding signal (z-score) [4]: -0.991; glycan array binding signal (z-score) (Fuc(a1-2)[Gal(a1-3)]Gal): -0.204; glycan array binding signal (z-score) [5]: -0.303; glycan array binding signal (z-score) [6]: 0.535; glycan array binding signal (z-score) [7]: -0.048; glycan array binding signal (z-score) [8]: -0.109; glycan array binding signal (z-score) (Gal(a1-3)Gal): -0.276; glycan array binding signal (z-score) [9]: 0.196; glycan array binding signal (z-score) [10]: 2.45; glycan array binding signal (z-score) (Gal(b1-2)Gal): -1.31; glycan array binding signal (z-score) (Gal(b1-3)GalNAc(b1-3)Gal): 2.98; glycan array binding signal (z-score) [11]: 2.82; glycan array binding signal (z-score) (Gal(b1-4)GlcNAc(b1-2)Man): -2.22; glycan array binding signal (z-score) [12]: -0.702; glycan array binding signal (z-score) [13]: -0.47; glycan array binding signal (z-score) [14]: 2.48; glycan array binding signal (z-score) [15]: 2.62; glycan array binding signal (z-score) (Gal3S(b1-3)GalNAc): 0.185; glycan array binding signal (z-score) (Gal6S(b1-4)GlcNAc6S): 0.285; glycan array binding signal (z-score) [16]: -0.4; glycan array binding signal (z-score) (GalNAc(b1-3)GlcNAc): 0.736; glycan array binding signal (z-score) (GalNAc(b1-4)Gal(b1-4)Glc): 4.38; glycan array binding signal (z-score) [17]: -0.11; glycan array binding signal (z-score) (GalNAc3S(b1-4)GlcNAc): 2.64; glycan array binding signal (z-score) [18]: -1.4; glycan array binding signal (z-score) [19]: 0.002; glycan array binding signal (z-score) [20]: 0.104

B2: Clec18Av1 (Homo sapiens), A5D8T8 (protein)
chain: MLHPETSPGRGHLLAVLLALLGTAWAEVWPPQLQEQAPMAGALNRKESFLLLSLHNRLRSWVQPPAADMRRLDWSDSLAQLAQARAALCGTPTPSLASGLWRTLQVGWNMQLLPAGLVSFVEVVSLWFAEGQRYSHAAGECARNATCTHYTQLVWATSSQLGCGRHLCSAGQAAIEAFVCAYSPRGNWEVNGKTIVPYKKGAWCSLCTASVSGCFKAWDHAGGLCEVPRNPCRMSCQNHGRLNISTCHCHCPPGYTGRYCQVRCSLQCVHGRFREEECSCVCDIGYGGAQCATKVHFPFHTCDLRIDGDCFMVSSEADTYYRARMKCQRKGGVLAQIKSQKVQDILAFYLGRLETTNEVIDSDFETRNFWIGLTYKTAKDSFRWATGEHQAFTSFAFGQPDNHGFGNCVELQASAAFNWNDQRCKTRNRYICQFAQEHISRWGPGS
For B2, which “glycan array binding signal (z-score)” value [21] is on record?
The value was -0.868.

What about the “glycan array binding signal (z-score)” value [22] of the same binder?
Its value is 1.49.

And the “glycan array binding signal (z-score)” value [23]?
The value was -0.818.

What about the “glycan array binding signal (z-score)” value [24] of the same binder?
Its value is -0.585.

And the “glycan array binding signal (z-score)” value [25]?
Its value is -0.853.

And the “glycan array binding signal (z-score)” value [26]?
Its value is -0.604.

What about the “glycan array binding signal (z-score)” value [27] of the same binder?
The value was 3.58.

What about the “glycan array binding signal (z-score)” value [28] of the same binder?
Its value is 4.86.

And the “glycan array binding signal (z-score)” value [29]?
The value was -0.646.

And the “glycan array binding signal (z-score)” value [30]?
The value was 0.057.
